Measured values taken from PubChem BioAssay (NCI).
The panel holds about 83,000 compounds, 20% with a hit somewhere; the sample as a whole holds those more often.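 A percent growth of 40 corresponds to 60% growth inhibition; 0 means no net growth; -100 means all cells died. Active threshold: below 10.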 Unmarked numbers belong to inactive results. The source made the active and inactive calls.

Experiments:
Assay in all cases: NCI-60 one-dose screen, 48 h (100 = growth as untreated, 0 = no growth, -100 = all killed)
Conditions in all cases: 10 µM
SK-MEL-2 melanoma = tested on: SK-MEL-2 melanoma
EKVX NSCLC = tested on: EKVX NSCLC
SN12C renal = tested on: SN12C renal
UO-31 renal = tested on: UO-31 renal
TK-10 renal = tested on: TK-10 renal
ACHN renal = tested on: ACHN renal
CAKI-1 renal = tested on: CAKI-1 renal
A498 renal = tested on: A498 renal
CCRF-CEM leukemia = tested on: CCRF-CEM leukemia
MOLT-4 leukemia = tested on: MOLT-4 leukemia
SR leukemia = tested on: SR leukemia
RPMI-8226 leukemia = tested on: RPMI-8226 leukemia
OVCAR-5 ovarian = tested on: OVCAR-5 ovarian
OVCAR-4 ovarian = tested on: OVCAR-4 ovarian
SK-OV-3 ovarian = tested on: SK-OV-3 ovarian
IGROV1 ovarian = tested on: IGROV1 ovarian
OVCAR-3 ovarian = tested on: OVCAR-3 ovarian
HS 578T breast = tested on: HS 578T breast
NCI/ADR-RES ovarian = tested on: NCI/ADR-RES ovarian
OVCAR-8 ovarian = tested on: OVCAR-8 ovarian

Row | SMILES | growth (SK-MEL-2 melanoma) | growth (EKVX NSCLC) | growth (SN12C renal) | growth (UO-31 renal) | growth (TK-10 renal) | growth (ACHN renal) | growth (CAKI-1 renal) | growth (A498 renal) | growth (CCRF-CEM leukemia) | growth (MOLT-4 leukemia) | growth (SR leukemia) | growth (RPMI-8226 leukemia) | growth (OVCAR-5 ovarian) | growth (OVCAR-4 ovarian) | growth (SK-OV-3 ovarian) | growth (IGROV1 ovarian) | growth (OVCAR-3 ovarian) | growth (HS 578T breast) | growth (NCI/ADR-RES ovarian) | growth (OVCAR-8 ovarian)
1 | O=C(NO)c1ccc(CNC(=O)[C@H]2Cc3c([nH]c4ccccc34)[C@H](c3ccccc3)N2)cc1 | 9.61% (active) | 44.8% | 46.7% | 46.3% | 30.9% | 70.8% | 78.3% | 23.2% | 22.2% | 12.7% | 23.8% | 15.1% | 15.3% | 53.7% | -3.43% (active) | 46.9% | 22.7% | 17.3% | 63% | 
2 | O=C(CNc1nc(-c2ccccc2)cs1)Nc1ccc([N+](=O)[O-])cc1 | 31.1% | 9.52% (active) | 16.9% | -74.3% (active) | -58% (active) | -15.8% (active) | 7.15% (active) | 109% | 14.3% | 15.7% | 10.8% | 11.7% | -39.6% (active) | 18% | 53.9% | 16.6% | 13.1% | 21.8% | -20.4% (active) | 
3 | CC1(c2ccccc2)NC(=O)N(CC(=O)Nc2ccc(C(=O)/C=C/c3ccc(Cl)cc3)cc2)C1=O (stereo unspecified) | 34% | 30.3% | 19.4% | 22.7% | 67.9% | 13.4% | 21.4% | 76.7% | 7.4% (active) | -4.5% (active) | -13.3% (active) |  | 34.5% | 24.8% | 66% | -19.8% (active) | -69.9% (active) | 48.9% | 48.9% | 17.7%
4 | CC1(c2ccccc2)NC(=O)N(CC(=O)Nc2ccc(C(=O)/C=C/c3ccc(Br)cc3)cc2)C1=O (stereo unspecified) | 52.3% | 55% | 51.2% | 34.3% | 76.7% | 35% | 39.5% | 71.1% | 32% | 13.9% | 15.5% |  | 76% | 43.3% | 94.3% | 61.6% | 27.4% | 53.4% | 79.8% | 41.3%
5 | CCCn1c(=O)c2[nH]c(-c3ccc(OCc4nc5ccccc5[nH]4)cc3)nc2n(CCC)c1=O | 81.6% | 55.7% | 2.85% (active) | 35.7% | 17.4% | 32.4% | 39.1% | -10.5% (active) | 87.8% | 70.7% | 39% | 40% | 92.2% |  | 40.3% | 39.8% | 26.8% | -17.8% (active) | 66.3% | 27.6%
6 | O=c1[nH]c2ccccc2cc1CSc1ccc(Nc2nccc(-c3ccc(C(F)(F)F)cc3)n2)cc1 | 85.4% | 7.65% (active) | -19.7% (active) | 5.37% (active) | -6.8% (active) | -29.1% (active) | 12.7% | -50.2% (active) | 75% | 55.6% | 64.7% |  | 36% | -60.3% (active) | 79.5% | 35.7% | -61.1% (active) | -8.2% (active) | 11.9% | -25.9% (active)
7 | CCOC(=O)CNC(=O)CN(Cc1ccccc1)C(=O)[C@@]1(C)CCC[C@]2(C)[C@H]3C[C@H]4C(C(C)C)=C[C@]3(CC[C@H]21)[C@@H]1C(=O)OC(=O)[C@@H]14 | 82.3% | 67.6% | 69% | 65.5% | 90.3% | 57% | 88.3% | 110% | 15.6% | 27.8% | 4.44% (active) | 15.2% | 105% | 62.2% | 89.4% | 41.8% | 44.1% | 60.3% | 45.3% | 
8 | Cc1ccc(-c2nc(Nc3ccccc3C(=O)O)c3ccccc3n2)cc1 | 5.75% (active) | 13.1% | 22.2% | 12.6% | 58.9% | 7.89% (active) | 21.1% | 21.6% | 12.8% | 10.9% | 18.6% | 17.1% | 65.9% | 21.8% | 31.3% | 31.1% | 6.01% (active) | -9.53% (active) | 5.16% (active) | 
9 | COc1cc(C2CC(c3ccccc3)=Nc3c(N)nc(N)nc3N2)ccc1Oc1nc(Nc2ccc(F)cc2)nc(N(C)C)n1 (stereo unspecified) | 54.5% | 50.2% | 64.6% | 46.6% | 82.6% | 38.5% | 39.3% | 94.4% | 25.4% | 1.45% (active) | 2.83% (active) | 13.5% | 85.8% |  | 87.2% | 50.8% | 36.4% | 48.1% | 36.8% | 40.4%
10 | COc1ccc(NC(=O)Cn2c(/C=C/c3ccc(N(C)C)cc3)nc3ccccc3c2=O)cc1 | 76.4% | 71.2% | 24% | 2.65% (active) | 62.8% | -2.17% (active) | 18.9% | 56.5% | 90.9% | 85.3% | 72.5% | 57.1% | 66.4% |  | 24.7% | 47.2% | 26.9% | 65.7% | 32.2% | 21%
11 | COc1cc2oc(-c3cccc(C(=O)Nc4ccc(Cl)cc4)c3)cc(=O)c2c(OCCNC(=O)CNC(=O)OC(C)(C)C)c1OC | 78.4% | 64.7% | 53.5% | 49.7% | 83.9% | 61.3% | 34.2% | 118% | 49.4% | 41.1% | 37.5% | 29.4% | 67.8% |  | 92.7% | 50.9% | 98.3% | 62.8% | 50.6% | 48%
12 | COc1cnc2c(c1)C(=O)c1c-2n(CCCNCCO)c(=O)c2cc(OC)c(OC)cc12 | 104% | 87.9% | 18.4% | 34% | 101% | 3.42% (active) | 12% | 101% | 12.8% | 12.8% | 5.85% (active) | 4.21% (active) | 24% | 47.8% | 7.28% (active) | 27.2% | 3.13% (active) | 105% | 88% | 
13 | Cc1ccc(C(=O)NNC(=O)CSc2nc3ccccc3c(=O)[nH]2)cc1 | 107% | 97.2% | 94.1% | 75.2% | 107% | 107% | 95.7% | 94.6% | 98.8% | 96.4% | 73% | 105% | 104% |  | 116% | 102% | 103% | 97.5% | 101% | 97.8%
14 | CN(CCO)c1oc(-c2ccccc2)nc1[P+](c1ccccc1)(c1ccccc1)c1ccccc1 | -33.8% (active) | 18.1% | -3.43% (active) | 74.3% | 24% | 56.3% | 59.7% | -7.19% (active) | 9.94% (active) | 13.4% | 5.21% (active) |  | 16.2% | 15.1% | -13.5% (active) | 6.36% (active) | -0.969% (active) | -11.4% (active) | 96.6% | 12.3%
